CHT block = inhibits the human high affinity choline transporter | AID 488975 | B-score at 10 µM | 310,000 compounds, 0.86% hits | Q9GZV3 | CHT-expressing cells, membrane potential dye, choline response; stronger effect = lower value;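 active means B-score over 3 SD under the library average, and starting fluorescence ratio not unusually high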;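 further: choline stimulus applied at its EC90 after an EC20 pre-addition; B-score computed on integrated fluorescence ratio after choline addition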
Target sequence (Q9GZV3 whole entry, looked up): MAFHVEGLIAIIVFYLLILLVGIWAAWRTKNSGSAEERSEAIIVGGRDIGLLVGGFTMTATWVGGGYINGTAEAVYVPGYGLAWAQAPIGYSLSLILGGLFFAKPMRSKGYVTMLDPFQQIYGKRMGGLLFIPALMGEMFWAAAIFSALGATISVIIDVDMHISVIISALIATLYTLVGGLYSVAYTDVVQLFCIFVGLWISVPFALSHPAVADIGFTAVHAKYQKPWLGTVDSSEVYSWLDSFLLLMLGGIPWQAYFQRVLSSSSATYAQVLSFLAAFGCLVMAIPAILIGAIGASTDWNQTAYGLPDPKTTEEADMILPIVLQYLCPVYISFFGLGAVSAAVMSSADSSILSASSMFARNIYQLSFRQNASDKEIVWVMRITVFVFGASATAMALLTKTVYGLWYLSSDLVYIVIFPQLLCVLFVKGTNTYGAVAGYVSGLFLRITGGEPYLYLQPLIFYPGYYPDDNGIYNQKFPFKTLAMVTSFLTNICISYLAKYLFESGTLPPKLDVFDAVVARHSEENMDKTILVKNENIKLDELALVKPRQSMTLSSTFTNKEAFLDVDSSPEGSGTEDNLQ
beta cell repl = inducers of beta-cell replication in MIN6 cells | MIN6 cells proliferation, ATPlite luminescence, 48 h; cells starved in 0.2% serum; 100% = growth in 10% serum | proliferation, % at 10 µM | 330,000 compounds, 0.29% hits | AID 2380;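 active means compounds whose signal lies at least 3.5 SD above the mean of all wells on their plate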;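 further: 0% = DMSO-treated cells in low-serum medium and 100% = 10% serum control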
TAG inh = reduces triacylglycerol accumulation in H9c2 cells | AID 651582 | inhibition, % at 12.5 µM | 230,000 compounds, 0.66% hits | Nile Red lipid (TAG) fluorescence; cells loaded with 200 µM oleic acid;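 active means pattern-corrected inhibition of lipid staining of at least 50% with the nuclear-stain viability signal not falling by more than 50%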;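 further: 0% = DMSO wells and 100% = triacsin C control wells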
CHT PAM = allosteric activators of human choline transporter CHT; CHT-expressing cells, membrane potential dye, choline EC20; stronger effect = higher value; LV-AA mutant CHT in HEK293 cells; B-score at 10 µM; 310,000 compounds, 0.49% hits;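 active means initial fluorescence not abnormally high and integrated response B-score, plate-corrected, over 3 SD above library mean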
CHT act confirm = confirmation of human choline transporter (CHT) activators. shares compounds with CHT PAM. CHT-expressing cells, membrane potential dye fluorescence (FDSS); % of choline EC20–EC90 response window; HEK293 expressing CHT LV-AA mutant; choline added at its EC20. activation, % at 10 µM. 2,500 compounds, 91% hits. AID 504833;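 active means primary screen active, with duplicate mean activation above negative control mean plus 3 SD, cut at about 11% in these data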
HEK293 MP dye = activity in parental HEK293 cells lacking CHT; ratio readout change at 10 µM, hits read low; AID 623908; 2,500 compounds, 62% hits; membrane potential dye fluorescence (FDSS); measured after EC20 choline addition; shares compounds with CHT PAM;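 active means duplicate-averaged ratio beyond 3 SD from buffer wells, up or down, though filed actives are nearly all decreases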
Active calls of the source: *; i = inactive; nt = no result shown. This is a sample that favours compounds with a hit; in the whole collection about 1.7% have one here.

SMILES | CHT block | beta cell repl | TAG inh | CHT PAM | CHT act confirm | HEK293 MP dye
Cc1c(=O)n(OCc2ccccc2)c2ccccc2[n+]1[O-] | i | -0.7 | 9.9 | i | nt | nt
Oc1ccc(-c2n[nH]c(=S)n2Cc2ccccc2)cc1 | i | -3.6 | -2.7 | i | nt | nt
CCN1CCCC1CNC(=O)COc1cc(=O)n(C)c2ccccc12 (centres undefined) | i | 0.3 | nt | 7.2* | 42.7* | -39.4*
S=c1[nH]nc(-c2ccco2)n1/N=C/c1cccc(Cl)c1 | i | -2.0 | -13.2 | i | nt | nt
O=C(NC(=S)NCC1CCCO1)C(c1ccccc1)c1ccccc1 (centres undefined) | i | -0.6 | 0.2 | i | nt | nt
CCOC(=O)CC1C(=O)NCCN1C(=O)c1cc2c(=O)n3ccccc3nc2s1 (centres undefined) | i | 1.5 | nt | i | nt | nt
CN1CCN(Cc2nc3ccccc3c(=O)n2Cc2nc(-c3ccccc3F)cs2)CC1 | i | nt | nt | 8.2* | 29.6* | i
Cc1ccnc(SCCn2c(N3CCOCC3)nc3c2c(=O)[nH]c(=O)n3C)n1 | i | -1.3 | -7.7 | 10.3* | 65.1* | -58*
O=C(NCC(c1cccnc1)N1CCOCC1)c1cccc(Cl)c1 (centres undefined) | i | -2.1 | 13.8 | i | nt | nt
Cc1ccc(C)c(Cn2c3ccccc3c3cnn(CC(=O)NCCN4CCOCC4)c(=O)c32)c1 | i | 1.9 | nt | i | nt | nt
CC(C)Cn1c(N)c(C(=O)COC(=O)CCc2nc3ccccc3c(=O)[nH]2)c(=O)n(C)c1=O | nt | -0.7 | -7.1 | nt | nt | nt
CC1(OC(=O)CCc2ccccc2)C(=O)C=C2C=C3CCCN3C=C2C1=O (centres undefined) | i | 2.9 | -1.5 | i | nt | nt
Cn1c(=O)c2c(ncn2CCCC(=N)N2CCOCC2)n(C)c1=O | i | -1.1 | 3.7 | 10.5* | 78.3* | -72.4*
Cn1c(=O)cc(SCC(=O)NCC2CCCO2)c2ccc(Cl)cc21 (centres undefined) | i | -1.2 | 23.3 | i | nt | nt
CCOC(=O)c1oc2ccc(CNCCO)c(Cl)c2c1C | i | 0.8 | 15.6 | 8.27* | 37.0* | -28.8*
NC(N)=NC(=O)c1nc(Cl)c(N)nc1N | i | -2.4 | 8.3 | 7.16* | 18.1* | -41*
COc1ccc(C2CC(c3c(O)cc(C)oc3=O)=NCCS2)c(OC)c1 (centres undefined) | i | -3.5 | 43.1 | 7.6* | 50.9* | i
CCCc1nc2c(C)ccc(C)c2c(N)c1CC | i | -1.6 | nt | i | 55.5* | -52.4*
CCn1cc(Cl)c(C(=O)Nc2nc3ccccc3n2CCN2CCCCC2)n1 | i | -2.6 | 21.0 | 9.61* | 52.6* | -67.1*
NCc1cc2c3c(c1)CCCN3CCC2 | i | -1.2 | nt | i | 13.3* | -100*
C[C@]12C=CC(=O)C=C1CC[C@@H]1C2=CC[C@]2(C)[C@@H](C(=O)CN3CCN(c4cc(N5CCCC5)nc(N5CCCC5)n4)CC3)CC[C@@H]12 | i | -6.8 | 16.7 | 8.21* | 48.5* | -75.7*
CN(C)C(=O)c1cccc(-c2cnc3c(NC=O)cc(-c4cc(F)c(F)c(F)c4)cn23)c1 | nt | nt | 23.2 | nt | nt | nt
Cc1ccc2nc(N=C(N)N)nc(C)c2c1 | i | -1.7 | 7.5 | i | 56.2* | -55.4*
CN(C(=O)CSc1nnc(Cc2cccs2)n1C1CC1)C1CCS(=O)(=O)C1 (centres undefined) | nt | -3.1 | -1.8 | nt | nt | nt
Cn1c(=O)c2c(nc(N3CCN(C(=O)c4ccco4)CC3)n2CCSc2ncccn2)n(C)c1=O | i | -1.1 | -13.1 | 7.12* | 56.7* | -58*
SMILES | CHT block | beta cell repl | TAG inh | CHT PAM | CHT act confirm | HEK293 MP dye
COc1cc(OC)cc(-c2c(C#Cc3ccsc3)c3cc(-c4cc(OC)c(OC)c(OC)c4)ccc3n2C)c1 | nt | -3.8 | 31.5 | nt | nt | nt
COc1ccccc1C1(O)CCN(CC(=O)Nc2nc(-c3ccccc3)cs2)CC1 | i | -2.2 | 39.7 | i | nt | nt
C=CCOc1ccc2ccccc2c1CNCCCN1CCOCC1 | i | -1.0 | nt | i | nt | nt
COc1ccc(CNC(=O)c2ccc(N3CCC4(CC3)CC(c3ccc(Cl)cc3)=NO4)c(N)c2)cc1 | i | -5.9 | nt | i | nt | nt
CC(=O)Nc1cccc(-c2csc(C(O)c3ccccc3)n2)c1 (centres undefined) | nt | nt | -8.1 | nt | nt | nt
O=C(Nc1nc2ccccc2n1CCOc1ccccc1)c1ccco1 | i | -3.1 | -29.1 | i | nt | nt
Cc1ccc(-n2cccn2)c(CN2CCCC(CNC(=O)c3ccc(F)cc3)C2)c1 (centres undefined) | i | -3.0 | -1.6 | i | 39.0* | i
COc1ccc(N2C(=O)/C(=C\c3ccco3)N=C2SCC(=O)N(C(C)C)C(C)C)cc1Cl | i | 0.0 | nt | i | 12.6* | i
COC(=O)COc1ccc(-c2ccccc2)cc1C=O | i | -4.8 | 4.5 | 20.1* | 5.6 | i
c1ccc2[nH]c(NCCCN3CCOCC3)nc2c1 | i | -3.3 | nt | 6.35* | 38.4* | -33.2*
CCN(CC)CCCNc1nc2ccccc2[nH]1 | i | -0.6 | 4.8 | 7.8* | 34.8* | -34.5*
COc1ccc(-c2[nH]ncc2CNCc2cc(C)n(C)n2)c(F)c1 | i | 2.7 | -6.3 | 7.84* | 45.0* | -59.6*
CCOC(=O)c1c(NC(=O)C2C3CCC(O3)C2C(=O)O)sc2c1CCC(CC)C2 (centres undefined) | i | -0.3 | -17.4 | i | nt | nt
O=C(COC(=O)c1cc(Cl)ccc1O)NNC(=O)c1ccccc1F | nt | -0.3 | 5.3 | nt | nt | nt
Clc1cncc(Cl)c1N/N=C/c1ccncc1 | i | 0.0 | nt | i | 51.5* | -53.1*
Cc1c(C(=O)N2CCC(C)(C(=O)NS(=O)(=O)C3CC3)C2)oc2ccccc12 (centres undefined) | nt | nt | -16.7 | nt | nt | nt
CCCCCNc1nc(NCCCO)c(C#N)c2c1CN(C)CC2 | i | -1.7 | -3.0 | i | 31.6* | -29.2*
CCN1CCCC1CNC(=O)CSc1cc(=O)n(C)c2cc(Cl)ccc12 (centres undefined) | i | 0.8 | 21.1 | i | 49.9* | -34.3*
CC[n+]1c(/C=C(/C)SC)sc2ccccc21 | i | -5.2 | nt | 6.85* | 59.1* | -23.5*
Cn1c(-c2ccc3ccccc3n2)nc2cnccc21 | i | -1.6 | 11.0 | i | 44.6* | -39.5*
COc1ccc(S(N)(=O)=O)cc1C(=O)OCC(=O)N1CC(=O)Nc2ccccc21 | nt | 5.8 | 8.9 | nt | nt | nt
Cc1ccc(-c2cn(-c3ccc(OC(F)F)cc3)c3[n+]2CCCCC3)cc1 | i | -3.9 | -7.6 | i | 57.1* | i
CC1CC(C)CN(CCCNC(=O)COc2cc(=O)n(C)c3ccccc23)C1 (centres undefined) | i | -2.3 | 16.4 | i | 17.4* | -27.6*
CC1CCCCC1NC(=O)CN1C(=O)COc2ccccc21 (centres undefined) | i | -2.1 | nt | i | nt | nt
c1cc(-c2sc(-c3ccncc3)c(-c3ccncc3)c2-c2ccncc2)ccn1 | i | -1.8 | 9.2 | i | 59.1* | -47.4*
Cc1cc(/C=N/NC(N)=O)c(C)n1-c1ccc(F)cc1 | i | 0.4 | 7.8 | 13.6* | 22.6* | i
COc1ccc(N(CC(=O)Nc2ccc(C)cn2)S(=O)(=O)c2c(C)noc2C)cc1 | i | -0.6 | nt | 6.59* | 7.2 | i

High-throughput results deposited in PubChem by several laboratories.
